Compound activity as filed in PubChem BioAssay.
BoNT-F LC inh: blocks Botulinum neurotoxin F light chain protease; AID 588497; inhibition, % at 10 µM; actives 0.22% (n = 360,000); Multiplex microsphere protease cleavage assay, flow cytometry; in the data active means inhibition above about 35%, passing the limit was not always enough; inconclusive means no clear call, values can overlap the other calls; further: plate controls were buffer without enzyme for full effect and enzyme alone for no effect
BoNT A protease: BoNT A light chain protease inhibition; multiplex microsphere protease substrate cleavage, flow cytometry; inhibition, % at 10 µM; actives 0.17% (n = 360,000); AID 588499; further: plate controls were buffer without enzyme for full effect and enzyme alone for no effect
MazEF act: increases E. coli MazEF RNase cleavage of RNA; actives 0.32% (n = 350,000); FAM/BHQ RNA-DNA oligo cleavage fluorescence, 5 h; activation, % at 20 µM; P0AE70; in the data active means activation above about 50%
Vc quorum ag: quorum light induction in luxS cqsA deficient V. cholerae | actives 0.16% (n = 350,000) | V. cholerae BH1578 lux reporter, luminescence, 6 h | activation, % at 18.7 µM; in the data active means activation mostly above about 9.7%, no sharp cut-off; inconclusive means no clear call, values can overlap the other calls; inactive means mostly below about 3.7%
Anthrax LF inh2: inhibitors of Bacillus anthracis lethal factor protease | P15917 | multiplex microsphere protease cleavage assay, LF | inhibition, % at 10 µM | actives 0.12% (n = 360,000) | AID 588501; further: plate controls were buffer without enzyme for full effect and enzyme alone for no effect
Target sequence (P15917 whole entry, looked up): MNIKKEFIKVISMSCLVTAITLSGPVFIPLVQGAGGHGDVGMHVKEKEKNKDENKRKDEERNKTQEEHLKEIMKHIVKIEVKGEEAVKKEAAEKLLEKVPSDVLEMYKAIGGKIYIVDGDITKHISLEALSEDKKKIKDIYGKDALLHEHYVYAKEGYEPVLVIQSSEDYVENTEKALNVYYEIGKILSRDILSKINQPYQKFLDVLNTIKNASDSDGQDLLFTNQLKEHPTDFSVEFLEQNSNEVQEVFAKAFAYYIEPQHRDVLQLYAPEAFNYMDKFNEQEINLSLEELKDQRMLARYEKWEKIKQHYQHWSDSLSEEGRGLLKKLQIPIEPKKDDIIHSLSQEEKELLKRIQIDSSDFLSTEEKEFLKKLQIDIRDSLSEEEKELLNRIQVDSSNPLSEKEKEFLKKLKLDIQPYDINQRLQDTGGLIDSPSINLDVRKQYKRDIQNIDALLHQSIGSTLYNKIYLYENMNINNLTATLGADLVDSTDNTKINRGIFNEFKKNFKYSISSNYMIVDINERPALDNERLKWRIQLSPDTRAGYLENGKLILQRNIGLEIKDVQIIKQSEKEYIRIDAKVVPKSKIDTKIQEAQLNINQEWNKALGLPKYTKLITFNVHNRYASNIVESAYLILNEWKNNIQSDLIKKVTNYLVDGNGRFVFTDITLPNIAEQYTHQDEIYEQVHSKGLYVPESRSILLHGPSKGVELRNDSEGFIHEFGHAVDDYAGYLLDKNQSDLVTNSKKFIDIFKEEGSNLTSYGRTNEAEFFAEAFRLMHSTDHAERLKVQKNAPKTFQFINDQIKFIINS
Autofluor counter: flagged as autofluorescent in microsphere protease counterscreen | compound autofluorescence counterscreen, microsphere flow cytometry; hits give high values | fluorescence intensity (no concentration beside the values) | actives 3.1% (n = 360,000) | AID 624483; in the data active means fluorescence intensity above about 16000; inconclusive means no clear call, values can overlap the other calls
* hit, by the source's call; i = inactive; ? = inconclusive; · = no result given. In the library only some 3.9% were active in any assay of this set; here they are far more common. Unless noted, no stated cut-off is given here; in the data, active means inhibition above about 30%; inconclusive means no clear call, values can overlap the other calls; inactive means below that.

SMILES	BoNT-F LC inh	BoNT A protease	MazEF act	Vc quorum ag	Anthrax LF inh2	Autofluor counter
COc1cnc(-c2ccccn2)nc1Sc1ccc(F)cc1	-1	-2	-1	-1	0	1819
C=CCn1c(SCC#N)nnc1-c1ccc2ncccc2c1	?	1	11	-1	0	4228
COc1cccc(CNC(=O)Cn2nc(-c3ccc(Cl)cc3)ccc2=O)c1	-3	-1	-8	0	-1	21110*
Cc1cnc(CNC(=O)c2csc([C@H]3C[C@H](O)[C@@H](CO)O3)n2)cn1	-3	0	·	0	10	3776
Cc1ccc(S(=O)(=O)N2CCN(c3nn(C)c(=O)n(C)c3=O)CC2)cc1C	-5	0	1	-1	-6	3075
Cc1ccccc1-c1nc(CN2CCC(C(=O)NCc3ccco3)CC2)c(C)o1	1	2	13	-2	-6	21224*
CC(C)c1nnc(NC(=O)C2CCCN2C(=O)Nc2ccccc2[N+](=O)[O-])s1 (centres undefined)	5	0	7	0	3	4916
N#Cc1cnc(SCC(=O)Nc2ccccc2C(F)(F)F)nc1N	-4	?	-6	0	4	17110*
CN(C)C(CNC(=O)c1ccc(NS(=O)(=O)c2ccc(F)cc2)cc1)c1ccco1 (centres undefined)	-186	-128	9	-1	-27	36456*
C=CCNC(=S)N(CC)c1cccc2ccccc12	-13	-2	10	0	-8	4768
CCN(CC)c1ccc2cc(C(C)=O)c(=O)oc2c1	1	3	-186	i	1	4680
O=C1CC(Nc2ccc(N3CCOCC3)cc2)C(=O)N1Cc1ccccc1 (centres undefined)	-8	-2	-2	0	-3	22615*
c1ccc(-c2cn3c(n2)-c2ccccc2C3)cc1	1	0	-6	-1	-2	8721
COc1ccc(C(=O)NC(=S)NC2CCSC2=O)cc1 (centres undefined)	8	1	-8	-1	7	2596
CCOC(=O)c1cccc(NC(=O)CN(c2ccc(OC)cc2)S(=O)(=O)c2c(C)noc2C)c1	-2	0	-3	0	-2	20239*
OCCNCCCOc1ccc(Cl)cc1Br	-1	0	0	i	-4	22475*
CCOC(=O)C1=C(C)N=c2sc(=Cc3cc(Cl)c(OCC(=O)O)c(Cl)c3)c(=O)n2C1c1cccc(OC)c1 (centres undefined)	-3	0	·	-1	-5	3062
O=C(Nc1ccc(OC(F)(F)F)cc1)N1CCc2nc(NCc3cccc(Oc4ccccc4)c3)ncc2C1	-6	0	·	-1	-1	4378
CC(=O)Nc1ccc(NC(=O)[C@@H](NC(=O)c2ccccc2F)C(C)C)cc1	-5	-1	-2	1	-4	3643
COc1ccc(-n2cccc2C=O)cc1OC	-2	?	8	-7	-2	22117*
COC(=O)[C@]12CCCCC=C1N(Cc1ccco1)C(=O)[C@H](CC(=O)N1CCCCC1)C2	-2	0	·	·	-7	5250
COc1ccc(C(=O)NCC(c2ccco2)N(C)C)cc1S(=O)(=O)NCc1ccc(Cl)cc1 (centres undefined)	-16	-1	7	-1	-3	?
CC(=O)c1sc2nc(CSc3nnnn3-c3ccccc3)[nH]c(=O)c2c1C	0	3	-39	i	-1	4075
CC1(C)OC(=O)C2=C(C[C@@H](CCc3ccccc3)O[C@H]2CCc2cccc(Cl)c2)O1	15	0	·	·	2	5802
O=C(CSc1nn(-c2ccccc2)c(=S)s1)NC(=O)NCc1ccco1	-1	-2	-2	0	0	23530*
Cc1ccccc1NS(=O)(=O)c1cc(C(=O)N2CCc3ccccc3C2)ccc1C	-5	?	1	-2	-3	25113*
O=C(Nc1ccccc1NC(=O)NC1CCCCC1)NC1CCCCC1	-3	?	1	0	-2	16874*
COCCCNC(=O)/C=C/c1cccc(Cl)c1	-2	0	-3	i	-3	20665*
CC(c1ccccc1)N1CCn2c(nc3cc(NC(=O)NC4CCCCC4)ccc32)C1 (centres undefined)	-22	13	11	0	-6	19391*
Cc1cccc(N(CC(=O)NCC2CCCO2)C(=O)CCC(=O)Nc2nccs2)c1 (centres undefined)	-2	0	8	0	1	5222
